Legend:
Conditions in all cases: concentration: 1 μM,replicates: in singlicate; n = 1
MTOR = test system: MTOR
MUSK = test system: MUSK
MYLK2 = test system: MYLK2
MYLK4 = test system: MYLK4
MYLK = test system: MYLK
MYO3A = test system: MYO3A
MYO3B = test system: MYO3B
NDR1 = test system: T1, NDR1
T1 construct: gene STK38

NDR2 = test system: NDR2
NEK10 = test system: NEK10
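Further: KINOMEscan kinase panel screen.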

## Cn1ccc2ncnc(Oc3ccc(NC(=O)Nc4ccnc(C(F)(F)F)c4)c(Cl)c3)c21
MTOR
  %Inh: 25%
MUSK
  %Inh: 42%
MYLK2
  %Inh: 0%
MYLK4
  %Inh: 0%
MYLK
  %Inh: 0%
MYO3A
  %Inh: 0%
MYO3B
  %Inh: 0%
NDR1
  %Inh: 0%
NDR2
  %Inh: 2%
NEK10
  %Inh: 0%

## Cn1ccc2ncnc(Oc3ccc(NC(=O)Nc4cccc(C(F)(F)F)c4)c(Cl)c3)c21
MTOR
  %Inh: 33%
MUSK
  %Inh: 94.6%
MYLK2
  %Inh: 21%
MYLK4
  %Inh: 5%
MYLK
  %Inh: 3%
MYO3A
  %Inh: 0%
MYO3B
  %Inh: 22%
NDR1
  %Inh: 17%
NDR2
  %Inh: 0%
NEK10
  %Inh: 0%

## CSc1nccc(-c2c(-c3ccc(F)cc3)ncn2CCCN2CCOCC2)n1.Cl [SB-217146]
MTOR
  %Inh: 35%
MUSK
  %Inh: 0%
MYLK2
  %Inh: 0%
MYLK4
  %Inh: 0%
MYLK
  %Inh: 5%
MYO3A
  %Inh: 21%
MYO3B
  %Inh: 8%
NDR1
  %Inh: 42%
NDR2
  %Inh: 26%
NEK10
  %Inh: 14%

## CCCC(=O)Nc1n[nH]c2ncccc12 [SB-601436]
MTOR
  %Inh: 0%
MUSK
  %Inh: 0%
MYLK2
  %Inh: 0%
MYLK4
  %Inh: 0%
MYLK
  %Inh: 2%
MYO3A
  %Inh: 0%
MYO3B
  %Inh: 12%
NDR1
  %Inh: 9%
NDR2
  %Inh: 0%
NEK10
  %Inh: 0%

## CCNCC(Cc1ccccc1)NC(=O)c1cc(Br)c(-c2ccnc3[nH]ccc23)s1.Cl.Cl (stereo not shown) [GSK1383280]
MTOR
  %Inh: 8%
MUSK
  %Inh: 2%
MYLK2
  %Inh: 22%
MYLK4
  %Inh: 86%
MYLK
  %Inh: 73%
MYO3A
  %Inh: 15%
MYO3B
  %Inh: 0%
NDR1
  %Inh: 99.8%
NDR2
  %Inh: 52%
NEK10
  %Inh: 0%

## COc1ccc(Nc2nccc(N3CCC(NC(=O)c4cccc(C#N)c4)C3)n2)cc1 (stereo not shown) [GSK1379730]
MTOR
  %Inh: 10%
MUSK
  %Inh: 5%
MYLK2
  %Inh: 0%
MYLK4
  %Inh: 0%
MYLK
  %Inh: 0%
MYO3A
  %Inh: 0%
MYO3B
  %Inh: 0%
NDR1
  %Inh: 0%
NDR2
  %Inh: 0%
NEK10
  %Inh: 28%

## CCn1c(-c2nonc2N)nc2cncc(Br)c21 [SB-738004]
MTOR
  %Inh: 15%
MUSK
  %Inh: 0%
MYLK2
  %Inh: 16%
MYLK4
  %Inh: 16%
MYLK
  %Inh: 31%
MYO3A
  %Inh: 39%
MYO3B
  %Inh: 3%
NDR1
  %Inh: 38%
NDR2
  %Inh: 35%
NEK10
  %Inh: 43%

## Cc1ccc(CC(=O)N2CCc3cc(-c4cn(C)c5ncnc(N)c45)ccc32)cc1 [GSK2634758]
MTOR
  %Inh: 32%
MUSK
  %Inh: 0%
MYLK2
  %Inh: 87%
MYLK4
  %Inh: 0%
MYLK
  %Inh: 0%
MYO3A
  %Inh: 0%
MYO3B
  %Inh: 9%
NDR1
  %Inh: 18%
NDR2
  %Inh: 8%
NEK10
  %Inh: 0%

## COc1cccc(CNC(=O)NC2CCN(c3ccnc(Nc4cc(OC)c(OC)c(OC)c4)n3)C2)c1 (stereo not shown) [GSK1379765]
MTOR
  %Inh: 31%
MUSK
  %Inh: 83%
MYLK2
  %Inh: 11%
MYLK4
  %Inh: 9%
MYLK
  %Inh: 20%
MYO3A
  %Inh: 27%
MYO3B
  %Inh: 0%
NDR1
  %Inh: 15%
NDR2
  %Inh: 0%
NEK10
  %Inh: 14%

## COc1cccc(C2=C(Nc3cccc(Cl)c3)C(=O)NC2=O)c1 [SB-341556]
MTOR
  %Inh: 8%
MUSK
  %Inh: 9%
MYLK2
  %Inh: 0%
MYLK4
  %Inh: 23%
MYLK
  %Inh: 0%
MYO3A
  %Inh: 0%
MYO3B
  %Inh: 0%
NDR1
  %Inh: 0%
NDR2
  %Inh: 0%
NEK10
  %Inh: 73%

## CN1CCN(CCCNc2nccc(-c3c(-c4ccc(F)cc4)nn4cc(C(N)=O)ccc34)n2)CC1 [GW622475]
MTOR
  %Inh: 5%
MUSK
  %Inh: 6%
MYLK2
  %Inh: 10%
MYLK4
  %Inh: 5%
MYLK
  %Inh: 26%
MYO3A
  %Inh: 10%
MYO3B
  %Inh: 0%
NDR1
  %Inh: 33%
NDR2
  %Inh: 0%
NEK10
  %Inh: 25%

## CS(=O)c1ccc(-c2coc3ccc(-c4n[nH]c(=O)o4)cc23)cc1 (stereo not shown)
MTOR
  %Inh: 17%
MUSK
  %Inh: 0%
MYLK2
  %Inh: 20%
MYLK4
  %Inh: 24%
MYLK
  %Inh: 41%
MYO3A
  %Inh: 0%
MYO3B
  %Inh: 0%
NDR1
  %Inh: 2%
NDR2
  %Inh: 22%
NEK10
  %Inh: 56%

## Cn1ccc2ncnc(Oc3ccc(NC(=O)Nc4cnn(C(C)(C)C)c4)c(Cl)c3)c21
MTOR
  %Inh: 0%
MUSK
  %Inh: 21%
MYLK2
  %Inh: 4%
MYLK4
  %Inh: 11%
MYLK
  %Inh: 0%
MYO3A
  %Inh: 1%
MYO3B
  %Inh: 9%
NDR1
  %Inh: 6%
NDR2
  %Inh: 8%
NEK10
  %Inh: 14%

## CNC(=O)c1ccccc1Nc1nc(Nc2cccc(CS(C)(=O)=O)c2)ncc1C.O=CO [GSK1520489]
MTOR
  %Inh: 2%
MUSK
  %Inh: 69%
MYLK2
  %Inh: 18%
MYLK4
  %Inh: 99.8%
MYLK
  %Inh: 30%
MYO3A
  %Inh: 28%
MYO3B
  %Inh: 0%
NDR1
  %Inh: 92.2%
NDR2
  %Inh: 80%
NEK10
  %Inh: 14%

## C[C@@H](Oc1cc(-n2cnc3ccc(-c4ccncc4)cc32)sc1C(N)=O)c1ccccc1Cl [GSK483724]
MTOR
  %Inh: 32%
MUSK
  %Inh: 28%
MYLK2
  %Inh: 48%
MYLK4
  %Inh: 94.9%
MYLK
  %Inh: 13%
MYO3A
  %Inh: 0%
MYO3B
  %Inh: 0%
NDR1
  %Inh: 10%
NDR2
  %Inh: 0%
NEK10
  %Inh: 12%

## O=C1NCCc2[nH]c(-c3ccncc3)cc21
MTOR
  %Inh: 0%
MUSK
  %Inh: 34%
MYLK2
  %Inh: 20%
MYLK4
  %Inh: 5%
MYLK
  %Inh: 33%
MYO3A
  %Inh: 7%
NDR1
  %Inh: 20%
NDR2
  %Inh: 0%
NEK10
  %Inh: 14%

## FC(F)(F)c1cc(Br)cc(Nc2nccc(-c3cnn4ncccc34)n2)c1 [GW810578]
MTOR
  %Inh: 0%
MUSK
  %Inh: 18%
MYLK2
  %Inh: 1%
MYLK4
  %Inh: 29%
MYLK
  %Inh: 8%
MYO3A
  %Inh: 9%
MYO3B
  %Inh: 8%
NDR1
  %Inh: 19%
NDR2
  %Inh: 13%
NEK10
  %Inh: 40%
